# Compounds with a hit are over-represented: about 2.5% of the library has one in this group of screens.
# Cruzain noTriton: inhibitors of Trypanosoma cruzi cruzain without detergent; Potency, µM, inactives show max response, negative = inhibition, usual class: inhibitors; P25779; 200,000 tested, 2.3% active; purified cruzain, Z-FR-AMC fluorescence, no detergent;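 note: plate controls were enzyme without inhibitor for no effect and buffer without enzyme for full effect; nearly all actives have a fitted effect of over 40% in size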
# Target sequence (P25779 123-467 limits assumed): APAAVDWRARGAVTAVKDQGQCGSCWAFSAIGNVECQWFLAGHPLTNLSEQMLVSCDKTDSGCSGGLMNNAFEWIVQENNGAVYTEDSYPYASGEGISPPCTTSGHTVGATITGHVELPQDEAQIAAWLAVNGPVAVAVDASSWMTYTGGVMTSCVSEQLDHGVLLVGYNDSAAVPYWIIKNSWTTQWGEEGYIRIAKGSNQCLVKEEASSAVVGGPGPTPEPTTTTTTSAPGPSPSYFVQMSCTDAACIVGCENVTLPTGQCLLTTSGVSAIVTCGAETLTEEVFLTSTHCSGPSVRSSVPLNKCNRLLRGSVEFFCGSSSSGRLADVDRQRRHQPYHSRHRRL
#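 Purified cruzain at 1.5 nM, pre-incubated 15 min with compound at room temperature in 100 mM sodium acetate pH 5.5, 5 mM DTT, 0.00005% Triton X-100. Reaction started with 2 uM Z-FR-AMC; AMC fluorescence increase over 60 s gives rate.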
# Cruzain Triton: blocks cruzain activity in presence of Triton detergent; P25779; purified cruzain, Z-FR-AMC fluorescence, 0.01% Triton; Potency, µM, without a hit: max response, negative = inhibition, hits mostly inhibitors; 200,000 tested, 0.43% active;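 note: plate controls were neutral wells for no effect and buffer without enzyme for full effect; nearly all actives have a fitted effect of over 40% in size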
#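 Sodium acetate buffer (100 mM, pH 5.5) containing 5 mM DTT and 0.01% Triton X-100 hosted 1.5 nM cruzain and test compound for 15 min at room temperature. Cleavage of 2 uM Z-FR-AMC was then tracked by fluorescence.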
# Starred values were filed as active, the others as inactive; u = inconclusive. Calls come from the whole dose curve; as a rule, active = well fitted curve in the direction sought with a large enough effect; inconclusive = small, poorly fitted or top-dose-only effect, or another doubt; inactive = no such curve, though single readings can be large; an effect the other way counts as inactive or inconclusive. Potency is the fitted concentration of half-maximal effect.
SMILES,Cruzain noTriton,Cruzain Triton
Cc1ccc(NC(=O)c2oc3c(c2C)-c2[nH]ncc2CC3)c(Cl)c1,-4.6%,-7.2%
Cc1cccc(CNC(=O)C2CCN(S(=O)(=O)c3ccc4c(c3)CCCN4C(=O)C3CCC3)CC2)c1,21.7%,-3.7%
Cc1c(Cl)cccc1NC(=O)c1ccc(NC(=O)N2CCSc3ncccc32)cc1,2.9%,-12.2%
COc1ccc(OC)c(N2Cc3ccccc3C2)c1,u,3.2%
COc1ccc(CC(=O)Nc2nnc(-c3cccc([N+](=O)[O-])c3)s2)cc1,u,0.0%
Cc1cc2ccccc2n1CCNC(=O)C1CCCCC1,0.3%,-4.5%
CN(C)c1ccc(NC(=O)c2sc(SCC(=O)Nc3ccc(Br)cc3)nc2N)cc1,10µM*,5.7%
c1ccc(Nc2nc3ccccc3[nH]2)nc1,10µM*,25.1µM*
Cc1ccc(C(=O)Nc2nc(-c3ccc([N+](=O)[O-])cc3)cs2)o1,-6.7%,-5.3%
CC1CCN(S(=O)(=O)c2cc(C(=O)Nc3ccc(Br)cc3F)n(C)c2)CC1,-17.3%,-6.9%
Cc1oc(C)c2c(=O)cc(-c3ccc4c(c3)OCO4)cc(OC(=O)c3ccccc3Cl)c12,-4.3%,-2.2%
CCOC(=O)C1=C(CN2CCCCC2)NC(=O)NC1c1ccc(C)cc1 (centres undefined),-5.6%,0.3%
O=C(CSc1nnc(-c2ccc(F)cc2)c2ccccc12)Nc1ccccc1,31.6µM*,-4.7%
COC(=O)C1=C(C)NC(C)=C(C(=O)OCCCN2CCC(c3ccccc3)(c3ccccc3)CC2)[C@H]1c1cccc([N+](=O)[O-])c1,0.1%,-4.7%
Cc1ccc(-c2nnc(Nc3cccc(Cl)c3)c3ccccc23)cc1S(=O)(=O)N1CCCCC1,7.94µM*,-2.3%
O=C(Nc1ncc(Cc2ccccc2Cl)s1)c1ccc(-c2cccc([N+](=O)[O-])c2)o1,6.31µM*,-1.3%
C=C(C)CSc1nc2sc3c(c2c(=O)n1Cc1ccccc1)CC(C)(CC)OC3 (centres undefined),-1.3%,-2.4%
CCOc1ccc(C2C(C#N)=C(N)N(c3sc4c(c3C#N)CCCC4)C3=C2C(=O)CCC3)cc1 (centres undefined),-5.8%,-3.4%
Cc1cc(-c2ccc(S(=O)(=O)Nc3ccc(Br)c(C)c3)s2)on1,-24.6%,-8.9%
CS(=O)(=O)N1CCN(c2ccccc2NC(=O)c2ccc(-c3ccc(Br)cc3)o2)CC1,25.1µM*,-3.2%
Cc1ccccc1Nc1nc(-c2sc(NC(=O)c3ccccc3)nc2C)cs1,12.6µM*,-4.8%
O=C(c1cccc(C(=O)N2CCN(c3ncccn3)CC2)c1)N1CCN(c2ncccn2)CC1,-6.6%,5.7%
COc1ccc(Cl)cc1N1Cc2ccccc2C1,25.1µM*,-4.0%
O=C(CSc1ncnc2scc(-c3ccccc3)c12)N1CCN(c2ccccc2F)CC1,31.6µM*,-4.4%
COc1ccc2[nH]c(=O)c(CN(Cc3cccs3)C(=S)Nc3cccc(C)c3)cc2c1,u,-3.0%
SMILES,Cruzain noTriton,Cruzain Triton
Cc1ccccc1Cc1c(C)nc2nc(SCC(=O)NCCc3ccc(Cl)cc3)nn2c1C,1.3%,-1.1%
C=CCNc1ncnc2c1[nH]c1ccc(Cl)cc12,12.6µM*,u
CCN1C(=O)c2c(C)nc3ccccc3c2C1=O,7.2%,0.1%
CS(=O)(=O)N1CCN(c2ccc(NC(=O)c3ccc(-c4ccc(Cl)cc4)o3)cc2)CC1,u,2.6%
O=C(CN1C(=O)C2(SCC(=O)N2c2cccc(Cl)c2)c2ccccc21)NCCc1ccccc1 (centres undefined),-17.2%,-2.2%
Cc1cccc2sc(NNC(=O)c3ccc(S(=O)(=O)N4CCc5ccccc5C4)cc3)nc12,7.94µM*,11.8%
O=S(=O)(NCc1ccccc1)c1ccc2[nH]c3c(c2c1)CCCCC3,u,-14.5%
C(=C\c1nc2ccccc2[nH]1)/c1ccccc1,20µM*,-20.8%
O=C(Nc1ccc([N+](=O)[O-])cc1)Nc1nc(-c2ccc(Cl)s2)cs1,5.01µM*,-0.6%
COc1ccc(Br)cc1CNC(=O)CSc1n[nH]c(-c2ccccc2)n1,8.9%,1.2%
O=C(c1cc2c(ccc3ccccc32)oc1=O)N1CCCC1,u,-26.8%
Cc1ccc(CCNC(=O)c2sc3ncccc3c2-n2c(C)ccc2C)cc1,-2.4%,-7.7%
CCCCCCc1cc2cc(S(=O)(=O)c3ccc(C)cc3)c(=O)oc2cc1O,-21.3%,-12.1%
O=C(NC(C(=O)N/N=C/c1ccccc1)c1n[nH]c(=O)c2ccccc12)c1ccccc1 (centres undefined),-13.4%,-8.9%
N#Cc1sc2nc(-c3cccs3)cc(-c3ccccc3)c2c1N,15.8µM*,-0.8%
COc1ccc(-c2csc(-n3ncc(-c4cccs4)c3N)n2)cc1,1.58µM*,5.1%
CCOc1ccc(NC(=O)Cn2cc(C(=O)c3ccc(OCC)cc3)c(=O)c3cc4c(cc32)OCCO4)cc1,-9.3%,-3.2%
Cc1ccc(-c2nnc(Nc3ccc(Cl)c(Cl)c3)c3ccccc23)cc1S(=O)(=O)NCCO,14.9%,-2.3%
CC(C)OCCCNC(=O)Cc1ccc(NC(=O)N2CCCCc3ccccc32)cc1,1.9%,-4.0%
Cc1ccc(CNC(=O)CCCn2c(=O)c3ccccc3n(Cc3ccccc3Cl)c2=O)cc1,4.2%,3.2%
CCc1sc(Nc2cccc(C)c2C)nc1-c1cc2cccc(OC)c2oc1=O,5.4%,2.2%
O=C(NC1CCCC1)c1ccc2c(c1)N(Cc1ccc(C(F)(F)F)cc1)C(=O)c1ccccc1S2,u,-7.5%
CCc1ccccc1N(C)S(=O)(=O)c1ccc2c(c1)C(C)(C)C(=O)N2C,25.5%,-6.4%
N#CCCn1c(=O)c(-c2cccs2)nc2cnc(N3CCOCC3)nc21,4.5%,0.2%
CCN(C(=O)c1cnc(N2CCOCC2)c2ccccc12)c1cc(C)ccc1C,u,-3.9%
SMILES,Cruzain noTriton,Cruzain Triton
O=C(CNC(=O)c1ccc(Cl)cc1)OCC(=O)c1ccc2c(c1)OCCO2,10µM*,8.91µM*
Cc1cccc(C(=O)Nc2ccc3oc(-c4cccc5c(Br)cccc45)nc3c2)c1,u,-0.3%
COC(=O)c1c(NC(=O)C2SC(=NC3CCCCC3)C(C(N)=O)=C2N)sc2c1CCCC2 (centres undefined),7.94µM*,-2.9%
COc1ccc(OC)c(NC(=O)c2cc(-c3cc(Cl)ccc3O)n[nH]2)c1,u,-0.1%
COc1ccc(-c2cn(/N=C/c3ccc(Cl)cc3Cl)c(N)n2)cc1,7.94µM*,-21.4%
Cc1cc(C)cc(-n2nnc(-c3nc(-c4ccc5c(c4)OCO5)no3)c2C)c1,-0.4%,3.1%
CCOc1cccc2sc(NC(=O)c3ccc(S(=O)(=O)N4CCCc5ccccc54)cc3)nc12,2µM*,-2.1%
O=C(O)c1cc(N/N=C/c2ccc3c(c2)OCCO3)ccc1Cl,-1.1%,-8.1%
CC(=O)c1ccc(-c2nc3ccccc3n2C)o1,15.8µM*,-27.4%
O=C(Nc1ccc(OCc2cc(=O)n3c4c(sc3n2)CCCC4)cc1)c1ccccc1,6.8%,0.4%
CCOc1ccccc1NC(=O)N1CCN(Cc2cc(=O)n3nc(-c4ccc(C)cc4)sc3n2)CC1,-10.2%,4.4%
CCC1CN(C(=O)Nc2cccc3c2CCCC3)c2cc(C)ccc2O1 (centres undefined),12.5%,-3.8%
